# Measured values taken from the supplement of paper PMC9135407.
# Counter-ions that a name gives are not always drawn. In all, about 5,800 compounds went through this assay and about 620 (11%) showed activity. The entries come from a sample that favours actives as a whole. A number with no mark means an inactive call.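 How the source made its calls: active = score above a cut-off or among the top three wells of a plate; in these data no inactive exceeds 0.85.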
# Tested on: primary human hepatic stellate cells (donor 1)
# Assay: scaled lipid accumulation score (0 = DMSO-like, 1 = nortriptyline-like); higher = stronger HSC inactivation (lipid re-accumulation), active = hit call of the paper
# Conditions: 48 h
# [1] = library stock concentration: 10 mM
# [2] = library stock concentration: 1 mM
# [3] = library stock concentration: 3.33 mM
# [4] = library stock concentration: 80 uM
# [5] = library stock concentration: 400 uM
# [6] = library stock concentration: 2 mM
structure (smiles),measurement,setting,value
Nc1nnc(Sc2ncc([N+](=O)[O-])s2)s1,scaled lipid accumulation score,[1],0.438
O=c1[nH]nc(Sc2ncc([N+](=O)[O-])s2)n1-c1ccc2c(c1)OCCO2,scaled lipid accumulation score,[1],1.25 (active)
O=C1NCCN1c1ncc([N+](=O)[O-])s1 [Niridazole],scaled lipid accumulation score,,≤ 0
CCCCC[C@H](O)/C=C/[C@@H]1[C@@H](CCCCCCCO)[C@@H](O)C[C@H]1O [Prostaglandin F1.alpha. Alcohol],scaled lipid accumulation score,[2],≤ 0
CCCCC(=O)Oc1ccccc1C(=O)O [Valeroyl Salicylate],scaled lipid accumulation score,[2],≤ 0
"CC[C@H](CO)Nc1nc(NCc2ccc(-c3ccccn3)cc2)c2ncn(C(C)C)c2n1 [CR8, (R)-Isomer]",scaled lipid accumulation score,[3],≤ 0
CCOC(=O)c1ncc2[nH]c3cccc(OC(C)C)c3c2c1C,scaled lipid accumulation score,[1],0.014
Cc1nc(N=Nc2cc(S(=O)(=O)O)c3cc([N+](=O)[O-])cc(S(=O)(=O)O)c3c2)c(COP(=O)(O)O)c(C=O)c1O [PPNDS tetrasodium],scaled lipid accumulation score,[1],0.229
CCCNCC(O)COc1ccccc1C(=O)CCc1ccccc1.Cl (stereo not given) [Propafenone hydrochloride],scaled lipid accumulation score,[1],0.887 (active)
N#Cc1ccccc1OCC(O)CNCCNC(=O)Nc1ccccc1 (stereo not given),scaled lipid accumulation score,[1],0.135
CCCNCC(O)COc1ccccc1C(=O)CCc1ccccc1 (stereo not given) [Propafenone],scaled lipid accumulation score,library stock concentration: 5.9 mM,0.566
"O=C(O)COc1ccc(OCCNC[C@H](O)COc2ccccc2)cc1 [ICI 215,001 hydrochloride]",scaled lipid accumulation score,[1],0.013
COCCNC(=O)COc1ccc(OCCNC[C@H](O)COc2ccccc2)cc1 [ZD 7114 hydrochloride],scaled lipid accumulation score,[1],0.134
CCCNCC(O)COc1ccccc1C(=O)CCc1ccccc1 (stereo not given) [Rythmol],scaled lipid accumulation score,[1],0.811
CCCNCC(O)COc1ccccc1C(=O)CCc1ccccc1 (stereo not given) [Propafenone HCl],scaled lipid accumulation score,[3],0.241
same,scaled lipid accumulation score,[1],0.684
CCCNCC(O)COc1ccccc1C(=O)CCc1ccccc1 (stereo not given) [Propafenone hydrochloride],scaled lipid accumulation score,,0.742
same,scaled lipid accumulation score,library stock concentration: 5.3 mM,0.429
same,scaled lipid accumulation score,[1],0.365
CC(C)ON(CC(=O)NO)S(=O)(=O)c1ccc(-c2ccccc2)cc1,scaled lipid accumulation score,[2],≤ 0
O=C1NN(C(=O)Nc2ccc(Br)cc2)[C@@H](c2ccccc2)[C@@H]1c1ccccc1,scaled lipid accumulation score,[1],0.026
COc1cccc(-c2cc(F)ccc2[C@H]2Cc3nc(N)nc(C)c3C(=O)N2)n1,scaled lipid accumulation score,[1],0.937 (active)
COc1ccc(-c2cc3c(C)nc(N)nc3n([C@H]3CC[C@H](OCCO)CC3)c2=O)cn1,scaled lipid accumulation score,[3],≤ 0
same,scaled lipid accumulation score,[1],0.45
COc1cccc(-c2cc(F)ccc2C2Cc3nc(N)nc(C)c3C(=O)N2)n1 (stereo not given),scaled lipid accumulation score,[3],0.806
Cc1ccsc1C(=CCCN1CCC[C@@H](C(=O)O)C1)c1sccc1C,scaled lipid accumulation score,[1],≤ 0
O=C1N[C@@H]2[C@@H](O)[C@@H](O)[C@H](O)[C@@H](CO)N2C1=O [Kifunensine],scaled lipid accumulation score,[2],0.034
CC(CCCCC(=O)Nc1ccc(C(F)(F)F)cc1)NCCc1cnc[nH]1 (stereo not given) [HTMT dimaleate],scaled lipid accumulation score,[1],0.519
NC(=O)CCCSc1nc(N)nc(-c2c(Cl)cc3c4c(cccc24)COC3)n1,scaled lipid accumulation score,[3],0.86 (active)
same,scaled lipid accumulation score,[1],0.886 (active)
O=P(O)(O)OC1[C@H](O)[C@H](O)C(O)[C@H](O)[C@H]1O (stereo partly drawn) [D-myo-Inositol-1-phosphate (sodium salt)],scaled lipid accumulation score,[2],0.012
CCCCCCC=CCCCCCCCCCCOC(C)=O [11-cis Vaccenyl Acetate],scaled lipid accumulation score,[2],≤ 0
Nc1nc(Nc2ccc(S(N)(=O)=O)cc2)nn1C(=S)Nc1c(F)cccc1F [Cdk1/2 Inhibitor III],scaled lipid accumulation score,[3],0.782
CCCCC/C=C\C[C@@H](O)/C=C/C=C\C/C=C\CCCC(=O)O,scaled lipid accumulation score,library stock concentration: 100 uM,≤ -0.021
CCC(NC(C)C)C(O)c1ccc(O)c2[nH]c(=O)ccc12 (stereo not given) [Procaterol hydrochloride],scaled lipid accumulation score,library stock concentration: 6.1 mM,≤ 0
same,scaled lipid accumulation score,[1],≤ -0.006
CCc1cc2c(cc1CC)CC(NC[C@H](O)c1ccc(O)c3[nH]c(=O)ccc13)C2.O=C(O)C=CC(=O)O [Indacaterol Maleate],scaled lipid accumulation score,[1],1.15 (active)
CCc1cc2c(cc1CC)CC(NC[C@H](O)c1ccc(O)c3[nH]c(=O)ccc13)C2 [Indacaterol Maleate],scaled lipid accumulation score,[3],0.494
CCC(NC(C)C)C(O)c1ccc(O)c2[nH]c(=O)ccc12 (stereo not given) [Procaterol hcl],scaled lipid accumulation score,library stock concentration: 6.9 mM,≤ -0.006
Cc1nc2ccc(-n3ncc(C(=O)c4cc5ccccc5[nH]4)c3N)cc2[nH]1 [listing 1 of 2 here],scaled lipid accumulation score,[4],0.004
same,scaled lipid accumulation score,[5],≤ -0.001
same,scaled lipid accumulation score,[6],≤ 0
O=C(O)c1cc2ccccc2[nH]1 [Indole-2-carboxylic acid],scaled lipid accumulation score,[1],≤ 0
Cc1nc2ccc(-n3ncc(C(=O)c4cc5ccccc5[nH]4)c3N)cc2[nH]1 [listing 2 of 2 here],scaled lipid accumulation score,[1],0.907 (active)
CC(C)c1cc(C(C)C)c(CC(=O)NS(=O)(=O)Oc2c(C(C)C)cccc2C(C)C)c(C(C)C)c1 [Avasimibe],scaled lipid accumulation score,[3],≤ 0
same,scaled lipid accumulation score,[1],≤ 0
COc1cc(/C=C/c2ccc(Cl)cc2)cc(OC)c1,scaled lipid accumulation score,[2],≤ 0
COc1cccc(NC(=O)/C=C/c2ccc(Cl)cc2)c1 [listing 1 of 2 here],scaled lipid accumulation score,[1],1.2 (active)
COc1cccc(NC(=O)/C=C/c2ccc(Cl)cc2)c1 [listing 2 of 2 here],scaled lipid accumulation score,[1],0.153
CCCCC/C=C\CCCCCCCCCCCCC(=O)O [14(Z)-Eicosenoic Acid],scaled lipid accumulation score,[2],≤ 0
CC(O)C(=O)O.CC(O)C(=O)O.CN1CCN(c2ccc3nc(-c4c(N)c5c(F)cccc5[nH]c4=O)[nH]c3c2)CC1 [Dovitinib (TKI-258) Dilactic Acid],scaled lipid accumulation score,[3],1.27 (active)
CN1CCN(c2ccc3nc(-c4c(N)c5c(F)cccc5[nH]c4=O)[nH]c3c2)CC1 [listing 1 of 2 here],scaled lipid accumulation score,[4],0.779
"CN1CCN(c2ccc3nc(-c4c(N)c5c(F)cccc5[nH]c4=O)[nH]c3c2)CC1 [Dovitinib (TKI-258, CHIR-258)]",scaled lipid accumulation score,[3],1.25 (active)
same,scaled lipid accumulation score,[1],1.13 (active)
CN1CCN(c2ccc3nc(-c4c(N)c5c(F)cccc5[nH]c4=O)[nH]c3c2)CC1 [listing 2 of 2 here],scaled lipid accumulation score,[5],0.945 (active)
same,scaled lipid accumulation score,[6],1.11 (active)
same,scaled lipid accumulation score,[1],1.08 (active)
CN1CCN(C(=O)c2nc3ccc(Cl)cc3[nH]2)CC1,scaled lipid accumulation score,[1],0.076
CCOc1ccc(-c2nc3ccc(-c4nc5ccc(N6CCN(C)CC6)cc5[nH]4)cc3[nH]2)cc1,scaled lipid accumulation score,library stock concentration: 8.9 mM,0.339
CN1CCN(c2ccc3nc(-c4c(N)c5c(F)cccc5[nH]c4=O)[nH]c3c2)CC1 [Dovitinib (TKI-258) Dilactic Acid],scaled lipid accumulation score,[1],0.445
